Screening data as filed in PubChem BioAssay.
WRN helicase inh – WRN helicase (human) inhibition; Potency, µM (series often up to 114 µM), most hits filed as inhibitors; hit rate 0.46% among 360,000; WRN helicase unwinding, fluorescent forked duplex, kinetic; Q14191; also: nearly all actives have a fitted effect of over 55% in size
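Primary qHTS, 1536-well format. 20 nM WRN + compound, 15 min RT; start with 100 nM forked fluorophore/quencher duplex, 2 mM ATP (final); kinetic read ex 525/em 598 nm.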
APE1 inh – inhibitors of human APE1 endonuclease; P27695; recombinant APE1, TAMRA/BHQ-2 abasic DNA cleavage fluorescence; Potency, µM (series often up to 65.8 µM), actives largely listed as inhibitors; hit rate 0.35% among 350,000; also: nearly all actives have a fitted effect of over 55% in size
Target sequence (P27695 whole entry, looked up): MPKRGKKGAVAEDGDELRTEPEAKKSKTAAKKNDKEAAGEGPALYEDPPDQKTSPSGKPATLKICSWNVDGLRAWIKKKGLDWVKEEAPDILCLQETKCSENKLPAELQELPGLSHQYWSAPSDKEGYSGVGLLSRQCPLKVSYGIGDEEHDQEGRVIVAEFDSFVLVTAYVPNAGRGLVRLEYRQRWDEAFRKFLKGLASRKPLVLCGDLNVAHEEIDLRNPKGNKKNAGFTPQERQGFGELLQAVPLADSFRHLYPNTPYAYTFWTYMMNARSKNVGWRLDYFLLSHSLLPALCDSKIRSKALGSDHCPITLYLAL
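Enzyme (0.75 nM final) and test compound are incubated 15 min at room temperature before adding 50 nM quenched THF abasic-site duplex. Cleavage dequenches TAMRA, followed at 525/598 nm over three reads one minute apart.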
BLM helicase inh – Bloom syndrome helicase (human) inhibition; P54132; AID 2528; recombinant BLM DNA unwinding, fluorescence dequenching; hit rate 0.2% among 350,000; Potency, µM (highest dose often 56.1 µM), most hits filed as inhibitors; also: nearly all actives have a fitted effect of over 35% in size
RECQ1 inh-1 – RECQ1 (human) helicase inhibition. Potency, µM (doses to about 57.3 µM), most hits filed as inhibitors. RECQ1 DNA unwinding, red fluorescence kinetic read. hit rate 0.54% among 240,000. P46063. AID 2549; also: nearly all actives have a fitted effect of over 30% in size
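50 nM RECQ1T1 preincubated 15 min with compound in Tris pH 8.0 buffer with MgCl2, DTT, Tween-20 and 2.5 ug/ml poly(dI-dC); started with 200 nM TAMRA/BHQ-2 forked duplex and 2 mM ATP. Unwinding read as fluorescence (525/598 nm), two reads 2 h apart.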
FEN1 inh – blocks human flap endonuclease 1; P39748; Recombinant FEN1 flap cleavage, fluorescence, 15 min; Potency, µM (highest dose often 114 µM), most hits filed as inhibitors; hit rate 0.35% among 390,000; AID 588795; also: nearly all actives have a fitted effect of over 65% in size
Target sequence (P39748 whole entry, looked up): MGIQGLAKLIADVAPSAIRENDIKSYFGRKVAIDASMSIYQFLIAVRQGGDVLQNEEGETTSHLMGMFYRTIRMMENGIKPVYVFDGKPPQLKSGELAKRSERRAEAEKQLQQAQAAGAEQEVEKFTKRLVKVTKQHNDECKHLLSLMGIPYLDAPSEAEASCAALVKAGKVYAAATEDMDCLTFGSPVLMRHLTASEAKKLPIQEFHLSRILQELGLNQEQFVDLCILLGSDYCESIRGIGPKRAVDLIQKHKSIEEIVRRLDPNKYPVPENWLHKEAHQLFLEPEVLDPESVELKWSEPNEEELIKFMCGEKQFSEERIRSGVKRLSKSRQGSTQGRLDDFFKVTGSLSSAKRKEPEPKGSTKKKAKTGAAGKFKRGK
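In this screen, 50 nM flap DNA substrate was added to 10 nM FEN1 pretreated with compound for 15 min at room temperature; cleavage was followed with reads at 0 and 15 min, and Hill fitting gave concentration–response parameters.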
L3MBTL1 block – inhibitors of human L3MBTL1. AID 485360. Q9Y468. Potency, µM (doses to about 57.1 µM), hits mostly inhibitors. AlphaScreen L3MBTL1–H3K9me1 peptide binding. hit rate 0.66% among 230,000; also: nearly all actives have a fitted effect of over 60% in size
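L3MBTL1 50 nM + b-AHA-H3(1-15)K9me1 75 nM, 30 min RT; compound added, 30 min RT; streptavidin donor/Ni-chelate acceptor beads 10 ug/mL each final, 30 min RT dark; AlphaScreen read.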
RECQ1 inh conf – confirmation of human RECQ1 helicase inhibitors; RECQ1 helicase DNA unwinding, fluorescence; shares compounds with RECQ1 inh-1; Potency, µM (titrated, usually from 229 µM), usual class: inhibitors; hit rate 28% among 610; also: nearly all actives have a fitted effect of over 45% in size
RECQ1 ADP FP – ADP displacement flagged in RECQ1 inhibitor counter-screen. shares compounds with RECQ1 inh-1. ADP fluorescence polarization displacement counterscreen. Potency, µM (highest dose often 228 µM), actives largely listed as inhibitors. hit rate 27% among 530. AID 2711; also: nearly all actives have a fitted effect of over 45% in size
RECQ1 inh-2 – blocks human RECQ1 DNA unwinding; hit rate 15% among 1,100; Potency, µM (doses to about 119 µM), actives largely listed as inhibitors; recombinant RECQ1 DNA unwinding, red fluorescence; shares compounds with RECQ1 inh-1; AID 504841; also: nearly all actives have a fitted effect of over 50% in size
A number is an active result; - = inactive; ? = inconclusive; . = not tested or not shown; ! = repeats disagree; [ ] = dose if it differs, or a comment. Only some compounds are listed: those with a hit (about 1% of all), similar ones and a draw of the others. Calls follow the shape of the dose curve; as a rule, active = well fitted curve in the direction sought with a large enough effect; inconclusive = small, poorly fitted or top-dose-only effect, or another doubt; inactive = no such curve, though single readings can be large; an effect the other way counts as inactive or inconclusive.

SMILES	WRN helicase inh	APE1 inh	BLM helicase inh	RECQ1 inh-1	FEN1 inh	L3MBTL1 block	RECQ1 inh-2	others
CCCN1CCc2nc(N3CCN(c4ncccn4)CC3)ncc2C1	.	.	-	.	-	.	.
O=C(COC(=O)c1ccc(S(=O)(=O)N2CCc3ccccc3C2)cc1)NC1CCS(=O)(=O)C1 (stereo not given)	-	-	-	?	-	-	?
O=C(c1ccccc1)c1ccc(OCCOCCN2CCN(Cc3ccccc3)CC2)cc1	?	-	-	?	-	-	-
COc1cc(OC)c2c(-c3ccccc3)cc(=O)oc2c1C(CC(=O)N1CCOCC1)c1ccc2c(c1)OCO2 (stereo not given)	-	?	-	?	-	.	.
Cc1cccc(C)c1NC(=O)C1c2ccccc2OCC(=O)N1CCc1ccccc1 (stereo not given)	-	.	.	.	.	.	.
CCNC(=O)C1CCCN(C(=O)c2ccccc2F)CC1 (stereo not given)	-	.	.	.	.	.	.
COc1ccccc1CN1C(=O)c2cccc3cccc(c23)C1=O	-	-	-	25.1µM	-	-	-
O=C(O)CCC(=O)N1CCc2cc(S(=O)(=O)N3CC=C(c4ccccc4)CC3)ccc21	-	-	-	-	-	.	.	RECQ1 inh conf=-;RECQ1 ADP FP=?
COc1ccc(-n2c(=O)c(-c3cccs3)nc3cnc(N(C)C)nc32)cc1	.	?	-	-	.	.	.
O=C(O)CCCC(=O)N1CCc2cc(S(=O)(=O)NCc3ccc(F)cc3)ccc21	-	-	-	-	-	.	.	RECQ1 inh conf=-;RECQ1 ADP FP=-
C=CCOC(=O)C1C(=O)CC(C)(O)C(C(=O)OCC=C)C1c1ccc(N(C)C)cc1 (stereo not given)	-	-	-	?	-	.	-
CC(C)C(=O)Nc1ccc(-c2ccc3nncn3n2)cc1	-	-	-	-	-	.	.
COc1cc(NC(=O)c2cccs2)c(C(=O)OCC(=O)NCc2ccco2)cc1OC	?	?	?	8.91µM	-	.	?	RECQ1 inh conf=28.2µM;RECQ1 ADP FP=?
CC1CCN(S(=O)(=O)c2ccc3c(c2)CCN3C(=O)CCC(=O)O)CC1	-	-	-	-	-	-	.	RECQ1 inh conf=-;RECQ1 ADP FP=-
Cc1cc(N2CCN(c3nc(-c4ccccc4)cs3)CC2)c2ccccc2n1	-	-	-	8.9µM	-	-	-	RECQ1 inh conf=-;RECQ1 ADP FP=-
CCCN1CCC(=O)N(C(CSc2ccc(OC)cc2)c2ccccc2)CC1 (stereo not given)	.	-	-	-	-	.	.
Cc1cc2c(NC(=O)Nc3ccccc3)cccc2nn1	-	?	-	?	-	-	-
O=C(O)CCC(=O)N1CCc2cc(S(=O)(=O)NCc3cccs3)ccc21	-	-	-	-	-	-	.	RECQ1 inh conf=-;RECQ1 ADP FP=-
C[C@@H]1[C@H](c2ccccc2)OCCS(=O)(=O)N1Cc1cccc(C(F)(F)F)c1	.	.	.	.	-	.	.
Cc1ccc(-c2csc(NC(=O)C3=NN(c4ccccc4)C(=O)CC3)n2)cc1	-	-	-	?	-	-	-
COCCCNC(=O)c1c(NC(=O)c2nc(S(C)(=O)=O)ncc2Cl)sc2c1CCCC2	.	.	-	.	-	.	.
CNc1ccncc1S(=O)(=O)NC	-	-	-	-	-	-	.
Cc1cnc(CNc2ncnc3ccc(-c4ccc5c(c4)OCO5)cc23)cn1	.	-	-	20µM	.	.	?
Cc1ccc(CNc2ncnc3ccc(-c4c(C)noc4C)cc23)o1	.	-	-	-	.	.	.
Cc1ccc(N2CCN(c3nc4c(S(=O)(=O)c5ccc(C)c(C)c5)nnn4c4ccccc34)CC2)c(C)c1	.	.	-	.	-	.	.
SMILES	WRN helicase inh	APE1 inh	BLM helicase inh	RECQ1 inh-1	FEN1 inh	L3MBTL1 block	RECQ1 inh-2	others
CCn1c(=O)c(=O)[nH]c2cc(C(=O)N3CCN(c4ccccc4F)CC3)ccc21	-	-	-	25µM	-	-	79µM
CCCNS(=O)(=O)c1ccc2nc(NC(=O)c3ccc(F)cc3)sc2c1	.	.	-	.	-	.	.
CC1CCN(CCCn2c(=S)[nH]c3c(sc4ccc([N+](=O)[O-])cc43)c2=O)CC1	?	-	-	?	-	-	?
O=[N+]([O-])c1ccc(N=Nc2c(Cl)cc(O)cc2Cl)cc1	-	-	-	?	-	.	.
CCn1c(C)c(C2=CCN(S(=O)(=O)c3ccccc3)CC2)c2ccccc21	-	-	-	25µM	-	-	?	RECQ1 inh conf=50µM
C=Cc1ccc(CC2(C)C(=O)Nc3ccc(-c4cccnc4)cc32)cc1 (stereo not given)	-	.	.	.	.	.	.
Cc1oc2c(O)c(O)ccc2c(=O)c1-c1ccc(Cl)cc1	?	-	-	.	-	-	.
CC1(C)CC(=O)C=C(C#CC2(O)CCCCC2)C1	-	.	.	.	.	.	.
CCCCNC(=O)C1(C)CCN1C(=O)c1cncc(Br)c1 (stereo not given)	-	.	.	.	.	.	.
Cc1ccc(C(=O)[C@@H]2[C@H]3C4COC(O4)C(=O)[C@@H]3[C@H]3C=Cc4ccccc4N32)cc1 (stereo not given in full)	.	-	-	-	.	.	.
COc1ccc(N2CCN(C(=O)COC(=O)c3nc(Cl)ccc3Cl)CC2)cc1	-	.	.	.	.	.	.
O=C(O)C/C(=C\c1ccc(N2CCOCC2)c([N+](=O)[O-])c1)c1nc2ccccc2s1	?	-	-	-	-	-	.	RECQ1 inh conf=112µM;RECQ1 ADP FP=?
COCCn1c(=O)[nH]c2cc(C(=O)N3CCN(c4ccccc4F)CC3)ccc2c1=O	-	-	-	.	-	.	.
Cc1cccc(N2CCN(C(=O)Cc3ccc(-n4c(=O)[nH]c5ccsc5c4=O)cc3)CC2C)c1 (stereo not given)	-	-	-	-	-	-	.	RECQ1 inh conf=-;RECQ1 ADP FP=-
CC(C)(C)n1ncc2c(=O)n(Cc3ccc(F)cc3F)cnc21	.	-	.	.	-	.	.
O=C(CCc1nc2ccccc2s1)NC1CCOC1=O (stereo not given)	-	-	-	?	-	?	?
CCOC(=O)C1=CCN(S(=O)(=O)c2ccccc2Br)C1c1ccccc1 (stereo not given)	-	.	.	.	.	.	.
O=c1cc(-c2ccc(O)c(O)c2)oc2ccccc12	.	-	-	-	.	.	.
O=C(C[C@@H]1C/C=C\C[C@H](NC(=O)OCC2c3ccccc3-c3ccccc32)C(=O)OC[C@@H]2CCCN2C1=O)N[C@@H](CO)Cc1ccccc1	-	-	.	.	-	-	.
O=C(O)CCC(=O)N1N=C(c2ccco2)CC1c1cccs1 (stereo not given)	-	-	-	-	-	-	.	RECQ1 inh conf=-;RECQ1 ADP FP=-
N#CC1=C(N)Oc2ccc3ccc(O)cc3c2C1c1ccsc1 (stereo not given)	?	-	-	?	-	-	50.1µM
